# High-throughput results from PubChem.
# HSF1 activator = HSF-1 activators, primary screen, NIH3T3-HGL cells, MG132 stress, luminescence, single point; hit rate 1.7% among 300,000; activation, % at 9 µM; NIH3T3-HGL HSF-1 luciferase reporter, 8 h; 100% = twice DMSO control signal;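 active means mean replicate activation of at least 50% with a set share of replicates each reaching 50%; inconclusive means only one of those two conditions met; inactive means mean below 50% and too few replicates reaching it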;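 further: 0% = median of the neutral control wells and 100% = twice that signal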
# pCIP destab = p/CIP-EGFP fusion destabilizers, primary screen, fluorescence, F442A cells; 16 h; AID 1984, 2009; hit rate 0.01% among 290,000; decrease of EGFP signal, % at 10 µM; Q05BA5;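 active means EGFP signal decrease of at least 30% at 10 µM or well 3 SD below plate mean, unless failing retest; inactive means the rest, including hits failing retest or dose response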
# Target sequence (Q05BA5 1-1403): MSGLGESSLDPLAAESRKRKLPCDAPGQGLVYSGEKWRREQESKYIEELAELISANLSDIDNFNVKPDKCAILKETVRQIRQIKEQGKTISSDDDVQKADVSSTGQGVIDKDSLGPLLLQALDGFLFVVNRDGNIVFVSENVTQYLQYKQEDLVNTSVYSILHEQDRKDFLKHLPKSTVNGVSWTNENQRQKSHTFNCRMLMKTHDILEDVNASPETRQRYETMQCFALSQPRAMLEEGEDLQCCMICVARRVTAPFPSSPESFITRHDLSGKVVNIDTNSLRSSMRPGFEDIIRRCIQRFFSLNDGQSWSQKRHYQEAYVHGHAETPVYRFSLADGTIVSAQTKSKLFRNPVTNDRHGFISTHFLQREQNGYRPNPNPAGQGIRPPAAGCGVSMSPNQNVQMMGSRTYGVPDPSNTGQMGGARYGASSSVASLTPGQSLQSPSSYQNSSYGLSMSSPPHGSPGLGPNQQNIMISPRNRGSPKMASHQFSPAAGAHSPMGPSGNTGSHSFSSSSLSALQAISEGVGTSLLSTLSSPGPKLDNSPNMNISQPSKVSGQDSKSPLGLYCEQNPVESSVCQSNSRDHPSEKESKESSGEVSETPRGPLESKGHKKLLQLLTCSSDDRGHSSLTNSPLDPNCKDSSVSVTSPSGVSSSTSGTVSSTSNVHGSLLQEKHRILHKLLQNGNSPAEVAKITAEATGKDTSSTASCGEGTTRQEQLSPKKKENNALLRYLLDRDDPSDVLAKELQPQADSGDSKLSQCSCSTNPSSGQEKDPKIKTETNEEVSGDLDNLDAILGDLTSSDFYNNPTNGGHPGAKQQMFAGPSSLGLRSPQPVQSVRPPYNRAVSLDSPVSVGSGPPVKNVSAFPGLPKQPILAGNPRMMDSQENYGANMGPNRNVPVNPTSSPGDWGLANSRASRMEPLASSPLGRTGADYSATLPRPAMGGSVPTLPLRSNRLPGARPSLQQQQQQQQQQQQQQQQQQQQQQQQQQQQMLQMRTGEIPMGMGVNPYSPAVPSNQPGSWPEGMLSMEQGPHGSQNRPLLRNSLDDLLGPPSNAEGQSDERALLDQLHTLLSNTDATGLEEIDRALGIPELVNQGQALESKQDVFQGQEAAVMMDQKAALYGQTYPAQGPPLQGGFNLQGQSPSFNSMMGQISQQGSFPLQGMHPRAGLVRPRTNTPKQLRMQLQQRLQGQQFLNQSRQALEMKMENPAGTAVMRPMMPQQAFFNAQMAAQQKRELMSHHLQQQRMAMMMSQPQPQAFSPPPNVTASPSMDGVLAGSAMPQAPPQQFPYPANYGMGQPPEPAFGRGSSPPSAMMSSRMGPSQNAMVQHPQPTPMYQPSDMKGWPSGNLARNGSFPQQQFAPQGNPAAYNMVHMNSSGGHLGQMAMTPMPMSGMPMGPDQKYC
# HSP90 refold inh = HSP90 inhibitors, primary screen, cell lysate, luminescence; Heat shock protein HSP 90 (rabbit reticulocyte lysate; luciferase refolding); Rabbit reticulocyte lysate, luciferase refolding luminescence, 3 h; inhibition, % at 5.6 µM; hit rate 0.91% among 290,000; AID 1789, 2009;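 active means inhibition above the screen-wide mean plus 3 SD, computed separately per campaign, cut at about 16% in these data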;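 further: 0% = DMSO wells and 100% = 60 µM geldanamycin wells; inhibitors lower the luminescence because luciferase stays unfolded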
# NALP1 inh = NALP1 inflammasome inhibitors in reconstituted yeast, colorimetric, S. cerevisiae, triplicate retest; S. cerevisiae NALP1/ASC/caspase-1 growth, X-gal OD620, 72 h; inhibition, % at 10 µM; hit rate 0.61% among 280,000; in the data active means inhibition mostly above about 24%, no sharp cut-off; inactive means mostly below about 32%
# Hsp70 act = Hsp70 transcriptional activators, primary screen, cell-based, HeLa, Hsp70 promoter luciferase, luminescence, 10 µM. HeLa Hsp70 promoter luciferase reporter; scaled: vehicle 0, proteasome-inhibitor control 100%. activation, % at 10 µM. hit rate 0.04% among 200,000;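 active means activation above the mean across all tested compounds plus 3 SD, cutoff set per campaign, cut at about 5.5% in these data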;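 further: 100% = MG132 at 30 µM as the positive control and 0% = DMSO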
# HSF1 inh = HSF1 inhibitors in luciferase reporter cells, primary screen, cell-based, NIH3T3, luminescence; hit rate 0.77% among 300,000; AID 2098, 2009; NIH3T3-HGL HSE-luciferase, MG132-induced, luminescence 8 h; hits give low values; activity change, negative = inhibition, % at 7.5 µM (by protocol);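 active means more than half of replicate wells show activity change below -50%, luminescence cut by over half; inconclusive means some wells, but at most half, below -50%; inactive means no replicate well below -50%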;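 further: luciferase reports HSF-1 transcriptional activity via heat shock element; 0% = median of DMSO wells and -100% = zero luminescence signal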
# An asterisk follows results filed as active; ? = inconclusive; nt = no result given. An excerpt weighted towards active compounds, which were near 3.8% of everything screened.
SMILES,HSF1 activator,pCIP destab,HSP90 refold inh,NALP1 inh,Hsp70 act,HSF1 inh
CCOc1ccc2sc(NS(=O)(=O)c3ccc(OC)c(OC)c3)nc2c1,64.4*,-16.4,-1.4,nt,-0.4,32.1
O=C1/C(=N\S(=O)(=O)c2cccs2)C([n+]2cccc(Cc3ccccc3)c2)=C([O-])c2ccccc21,139.1*,-26.6,5.4,-7.2,nt,87.6
Cc1cc2nc3n(c2cc1C)CCCN3,-13.4,-5.9,-1.7,0.8,nt,-7.0
CCOc1ccc(C2NC(=O)NC(C)=C2[N+](=O)[O-])cc1OC (configuration not stated),-1.6,-2.7,-1.2,nt,nt,1.7
COc1ccc(C(=O)CC(=O)c2ccccc2O)cc1,28.4,-1.9,-2.1,15.2,nt,20.4
O=C(NCCc1ccccc1)C(=O)Nc1ccc([N+](=O)[O-])cc1,-6.3,-13.5,-0.4,29.8*,0.0,-1.9
CC(C)(C)c1cc[n+](C2=C([O-])c3ccccc3C(=O)/C2=N\S(=O)(=O)c2ccccc2)cc1,-32.3,-5.6,16.3*,15.0,nt,-24.7
Cc1ccc(N=C2SC(C(=O)O)CC(=O)N2C)cc1C (configuration not stated),-18.1,-4.0,2.5,4.2,-0.3,-1.8
O=C(N/N=C/c1c(Cl)cccc1Cl)c1cccc(F)c1,31.0,-6.2,0.1,5.8,-0.1,18.3
CC(NC(=O)CCn1nc(-c2ccc(Cl)cc2)ccc1=O)c1ccccc1 (configuration not stated),-8.3,7.6,4.7,-3.4,0.1,0.2
COc1ccc(Cl)c2c1[nH]c1nc(SCc3cccnc3)nnc12,9.1,8.2,-6.5,13.8,-0.4,-0.1
Cc1c(CC(=O)O)c(=O)oc2cc(OCc3ccc(F)cc3F)ccc12,8.1,-3.9,6.5,-3.1,nt,-5.0
CCn1c2ccccc2c2cc(NC(=O)CSc3nnc(-c4cccc(OC)c4)n3N)ccc21,57.8*,12.3,0.2,19.6,-0.2,20.3
Cc1cccc(N2CCN(C(=O)C3CCC(=O)N(Cc4ccccc4F)C3)CC2)c1C (configuration not stated),19.5,-1.7,4.4,13.4,nt,5.4
CCOC(=O)c1c(N)sc2c(OCC)c(Br)ccc12,-8.8,3.7,0.2,4.1,-0.4,4.3
COc1ccccc1CN1CCCC(CN(CCN(C)C)C(=O)C2CCCC2)C1 (configuration not stated),-70.8,-13.6,-0.5,11.0,nt,-61.7*
COc1ccc(C)cc1NC(=O)CC(NC(C)=O)c1ccccc1 (configuration not stated),3.1,-17.4,2.9,10.3,1.1,-8.2
O=C(CSc1n[nH]c(-c2ccccc2)n1)Nc1ccccc1O,64.9*,2.7,-5.7,4.3,nt,36.7
O=C(Nc1ccc(S(=O)(=O)N2CCCC2)cc1)C1CCCCC1,6.4,-1.8,-4.5,23.6,nt,0.3
CC1(C)Cc2nc3[nH]c(=S)n(-c4ccccc4)c(=O)c3cc2CO1,-72.0,nt,1.3,nt,-0.2,-61.6*
O=C(N/N=C/c1ccc(F)cc1)c1ccccc1,22.5,6.8,4.4,31.9*,0.2,5.8
COc1ccc(CCNC(=O)CSc2nc3ccccc3o2)cc1OC,2.2,-7.9,9.8,16.1,-0.3,-6.4
C(#Cc1ccccc1)CN1CCN(c2ccccn2)CC1,-79.5,10.2,2.3,7.5,-0.5,-71.6*
Cn1c(=O)c2ncn(CC(=O)N/N=C/C=C/c3ccccc3)c2n(C)c1=O,60.3*,-1.1,-2.1,10.5,-0.2,29.8
O=C(N/N=C/C(Br)=C/c1ccccc1)c1ccccc1F,250.5*,-7.9,-3.1,24.0,nt,179.0
SMILES,HSF1 activator,pCIP destab,HSP90 refold inh,NALP1 inh,Hsp70 act,HSF1 inh
Nn1cnc2scc(-c3ccc(Cl)cc3)c2c1=O,8.3,-0.7,-7.0,7.1,nt,-2.6
C=CCOC(=O)c1ccc(-n2cncn2)nc1,3.3,8.9,-0.8,11.6,0.0,-2.9
O=C(CSc1ccccn1)Nc1nonc1[N+](=O)[O-],-14.2,-3.7,2.6,-1.5,nt,-2.7
Cc1cc(C)nc(/N=C(\NC(=O)C(C)(C)C)Nc2ccccc2)n1,-4.5,-6.2,14.0,1.9,nt,-6.3
Cc1ccccc1Cn1ccc(=NCc2ccccc2)cc1,4.3,-11.6,-2.7,22.7,-0.6,-1.9
CCC(Oc1ccc(F)cc1)C(=O)N1CCCCCCC1 (configuration not stated),-7.8,5.2,-5.2,9.7,nt,1.3
